The values that follow come from PubChem BioAssay.

Active and inactive are the calls of the source.

A short description of test [1]: small molecules captured by biotinylated probe aFSTL3 – biochemical, small-molecule microarray, fluorescence 635/667, stem cell growth factor project, primary screen (AID 1064).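 Further: measures binding of the biotinylated anti-FSTL3 antibody to printed compounds.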 To be noted: higher = more signal.
Test [2] in a line: binders from COS7 lysate, DM2A8 probe, primary screen, torsin A project, cell lysate, small-molecule microarray, fluorescence 635/667 (AID 1065). To be noted: higher = more signal, COS7 lysate expressing mutant human TOR1A.
Test [3] can be described thus: small molecules captured by biotinylated probe aFGF2 – biochemical, small-molecule microarray, fluorescence 635/667, stem cell growth factor project, primary screen (AID 1067).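 Further: measures binding of biotinylated aFGF2 protein to printed compounds on slides; z-score merges feature fluorescence and signal-to-noise across triplicate slides.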 To be noted: higher = more signal.
The nature of test [4]: small molecules captured by biotinylated probe aFGF10 – biochemical, small-molecule microarray, fluorescence 635/667, stem cell growth factor project, primary screen (AID 1071).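 Further: score merges 667 nm spot intensity and signal to noise from triplicate slides.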 To be noted: higher = more signal.
In test [5] the target is Neurogenic locus notch homolog protein 2 (Homo sapiens) (UniProt Q04721). The test can be described thus: small molecules binding Notch2 protein – biochemical, small-molecule microarray, 635 nm fluorescence, stem cell growth factors, primary screen (AID 1073). To be noted: higher = more signal.
Test [6] deals with Pro-neuregulin-1, membrane-bound isoform (Homo sapiens) (UniProt Q02297). Description: small molecules binding neuregulin-1 protein – biochemical, small-molecule microarray, fluorescence 635/667, psychiatric disease protein project, primary screen (AID 1075).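 Further: score combines 667 nm spot fluorescence with signal to noise.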 To be noted: NRG1 binding, 635 nm fluorescence, higher = more signal.
The subject of test [7] is Neuregulin-1 EGF-like domain. Description: small molecules binding NRG1 EGF domain – biochemical, small-molecule microarray, 635 nm fluorescence, primary screen (AID 1081).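 Further: binding of the protein to compounds printed on small-molecule microarray slides.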 To be noted: higher = more signal.
Test [8] in a line: FRG1 expression reporter modulators in myotubes – cell-based, C2C12 myotubes, firefly/Renilla luciferase, luminescence, FRG1 inhibition for FSHD, primary screen (AID 1084). To be noted: FRG1 promoter luciferase, higher = more signal, called active from +8 up or from −8 down.
The nature of test [9]: small molecules captured by biotinylated probe aFST – biochemical, small-molecule microarray, fluorescence 635/667, stem cell growth factor project, primary screen (AID 1086).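 Further: score merges 667 nm fluorescence with signal-to-noise of each printed compound spot.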 To be noted: higher = more signal.
The nature of test [10]: binders of probe aHhip on microarray, primary screen, stem cell growth factor project, biochemical, small-molecule microarray, fluorescence 635/667 (AID 1087).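 Further: score merges spot fluorescence at 667nm with spot signal to noise ratio.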 To be noted: higher = more signal.
Test [11] has as its system PRMT1 (protein arginine N-methyltransferase 1). The test can be described thus: small molecules binding arginine methyltransferase PRMT1 – biochemical, small-molecule microarray, 635 nm fluorescence, primary screen (AID 1088).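 Further: binding of Prmt1 protein to compounds spotted on small-molecule microarray slides.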 To be noted: higher = more signal.
Test [12] in a line: growth effects on S. cerevisiae YJM789 – YJM789 clinical isolate, OD600, 24 h, basal, primary screen (AID 1089).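 Further: growth of clinical yeast isolate S. cerevisiae YJM 789 seeded 1000 cells per well; test concentration not given here.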 To be noted: higher = more signal, called active from +8 up or from −8 down.
The nature of test [13]: S. pombe growth modifiers, basal conditions – strain 972, OD600, 24 h, no modulator, primary screen (AID 1090).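 Further: basal condition with compound alone and no growth modifier present; test concentration not given here.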 To be noted: S. pombe 972 growth, higher = more signal, called active from +8 up or from −8 down.
Test [14] is described as follows: budding yeast growth modifiers under rapamycin – strain BY4716, OD600, 96 h, primary screen (AID 1091). Further: test concentration not given here. To be noted: S. cerevisiae BY4716 + rapamycin, higher = more signal, called active from +8 up or from −8 down.
Test [15] concerns the target Torsin-1A-interacting protein 2 (Homo sapiens) (UniProt Q8NFQ8). Description: small molecules binding lysate-expressed LULL1 – cell lysate, human LULL1 lysate, 635/667 nm fluorescence, primary screen (AID 1092).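 Further: probe is lysate of COS7 cells overexpressing human LULL1; score merges per-feature 667 nm fluorescence with signal-to-noise.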 To be noted: small-molecule microarray, hLULL1 lysate binding, 635 nm fluorescence; higher = more signal.
A short description of test [16]: optical density change of DRC41 E. coli – strain DRC41, OD650, 24 h, E. coli filamentation project, primary screen (AID 1093).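 Further: MC1000 strain lacking acrAB efflux and sulA so SOS filamentation is blocked; test concentration not given here.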 To be noted: E. coli DRC41 growth, higher = more signal, called active from +8 up or from −8 down.
A short description of test [17]: probe aLefty2 binding to arrayed compounds – biochemical, biotinylated probe, 635/667 nm fluorescence, primary screen (AID 1094).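 Further: score merges spot fluorescence near 667 nm with spot signal-to-noise ratio.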 To be noted: small-molecule microarray, higher = more signal.
The test system of test [18] is Noggin (protein binding on small-molecule microarray). Description: small molecules binding Noggin protein – biochemical, 635/667 nm fluorescence, primary screen (AID 1095).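 Further: score merges 667 nm feature fluorescence with signal to noise over triplicate slides.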 To be noted: 635 nm fluorescence, higher = more signal.
The target in test [19] is Neurogenic locus notch homolog protein 3 (Homo sapiens) (UniProt Q9UM47). Description: small molecules binding NOTCH3 protein – biochemical, 635/667 nm fluorescence, primary screen (AID 1096). To be noted: small-molecule microarray, 635 nm fluorescence, higher = more signal.
Test [20] can be described thus: probe aEGFR binding to arrayed compounds – biochemical, biotinylated probe, 635/667 nm fluorescence, primary screen (AID 1097).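 Further: probe is a biotinylated anti-EGFR antibody binding compounds printed on slides; score combines fluorescence near 667 nm and signal to noise of each spot.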 To be noted: small-molecule microarray, higher = more signal.

Chain of Torsin-1A-interacting protein 2 (Homo sapiens) (Q8NFQ8 whole entry, looked up): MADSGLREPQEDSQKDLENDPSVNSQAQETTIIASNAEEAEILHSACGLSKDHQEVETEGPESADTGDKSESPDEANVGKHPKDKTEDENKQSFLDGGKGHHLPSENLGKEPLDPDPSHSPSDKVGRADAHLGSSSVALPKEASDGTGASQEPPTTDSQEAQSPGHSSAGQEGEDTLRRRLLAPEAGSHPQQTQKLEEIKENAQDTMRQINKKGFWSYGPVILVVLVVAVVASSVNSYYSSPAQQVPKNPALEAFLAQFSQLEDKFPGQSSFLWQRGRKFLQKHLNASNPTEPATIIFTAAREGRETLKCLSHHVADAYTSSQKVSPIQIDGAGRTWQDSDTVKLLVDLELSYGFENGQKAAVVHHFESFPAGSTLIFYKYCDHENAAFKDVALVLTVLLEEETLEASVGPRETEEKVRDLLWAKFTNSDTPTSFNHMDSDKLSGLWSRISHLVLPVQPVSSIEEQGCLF
Chain of Pro-neuregulin-1, membrane-bound isoform (Homo sapiens) (Q02297 whole entry, looked up, the tested form may be a part, canonical isoform): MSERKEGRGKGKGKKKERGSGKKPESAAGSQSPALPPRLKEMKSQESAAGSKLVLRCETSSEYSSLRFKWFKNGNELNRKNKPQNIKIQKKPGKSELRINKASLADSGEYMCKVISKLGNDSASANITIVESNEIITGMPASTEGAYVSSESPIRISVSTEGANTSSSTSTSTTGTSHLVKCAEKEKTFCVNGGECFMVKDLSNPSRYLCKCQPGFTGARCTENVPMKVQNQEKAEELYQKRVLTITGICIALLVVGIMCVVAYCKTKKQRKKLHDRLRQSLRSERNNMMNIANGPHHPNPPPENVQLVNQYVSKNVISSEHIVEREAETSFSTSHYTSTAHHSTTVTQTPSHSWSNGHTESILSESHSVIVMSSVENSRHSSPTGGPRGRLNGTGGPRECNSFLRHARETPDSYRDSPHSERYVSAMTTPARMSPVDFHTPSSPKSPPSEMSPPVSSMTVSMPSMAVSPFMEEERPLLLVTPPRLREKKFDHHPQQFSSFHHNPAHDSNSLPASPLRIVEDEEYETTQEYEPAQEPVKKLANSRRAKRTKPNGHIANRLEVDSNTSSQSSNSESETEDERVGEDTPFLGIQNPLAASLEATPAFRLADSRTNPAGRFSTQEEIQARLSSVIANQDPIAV
Chain of Neurogenic locus notch homolog protein 3 (Homo sapiens) (Q9UM47 whole entry, looked up): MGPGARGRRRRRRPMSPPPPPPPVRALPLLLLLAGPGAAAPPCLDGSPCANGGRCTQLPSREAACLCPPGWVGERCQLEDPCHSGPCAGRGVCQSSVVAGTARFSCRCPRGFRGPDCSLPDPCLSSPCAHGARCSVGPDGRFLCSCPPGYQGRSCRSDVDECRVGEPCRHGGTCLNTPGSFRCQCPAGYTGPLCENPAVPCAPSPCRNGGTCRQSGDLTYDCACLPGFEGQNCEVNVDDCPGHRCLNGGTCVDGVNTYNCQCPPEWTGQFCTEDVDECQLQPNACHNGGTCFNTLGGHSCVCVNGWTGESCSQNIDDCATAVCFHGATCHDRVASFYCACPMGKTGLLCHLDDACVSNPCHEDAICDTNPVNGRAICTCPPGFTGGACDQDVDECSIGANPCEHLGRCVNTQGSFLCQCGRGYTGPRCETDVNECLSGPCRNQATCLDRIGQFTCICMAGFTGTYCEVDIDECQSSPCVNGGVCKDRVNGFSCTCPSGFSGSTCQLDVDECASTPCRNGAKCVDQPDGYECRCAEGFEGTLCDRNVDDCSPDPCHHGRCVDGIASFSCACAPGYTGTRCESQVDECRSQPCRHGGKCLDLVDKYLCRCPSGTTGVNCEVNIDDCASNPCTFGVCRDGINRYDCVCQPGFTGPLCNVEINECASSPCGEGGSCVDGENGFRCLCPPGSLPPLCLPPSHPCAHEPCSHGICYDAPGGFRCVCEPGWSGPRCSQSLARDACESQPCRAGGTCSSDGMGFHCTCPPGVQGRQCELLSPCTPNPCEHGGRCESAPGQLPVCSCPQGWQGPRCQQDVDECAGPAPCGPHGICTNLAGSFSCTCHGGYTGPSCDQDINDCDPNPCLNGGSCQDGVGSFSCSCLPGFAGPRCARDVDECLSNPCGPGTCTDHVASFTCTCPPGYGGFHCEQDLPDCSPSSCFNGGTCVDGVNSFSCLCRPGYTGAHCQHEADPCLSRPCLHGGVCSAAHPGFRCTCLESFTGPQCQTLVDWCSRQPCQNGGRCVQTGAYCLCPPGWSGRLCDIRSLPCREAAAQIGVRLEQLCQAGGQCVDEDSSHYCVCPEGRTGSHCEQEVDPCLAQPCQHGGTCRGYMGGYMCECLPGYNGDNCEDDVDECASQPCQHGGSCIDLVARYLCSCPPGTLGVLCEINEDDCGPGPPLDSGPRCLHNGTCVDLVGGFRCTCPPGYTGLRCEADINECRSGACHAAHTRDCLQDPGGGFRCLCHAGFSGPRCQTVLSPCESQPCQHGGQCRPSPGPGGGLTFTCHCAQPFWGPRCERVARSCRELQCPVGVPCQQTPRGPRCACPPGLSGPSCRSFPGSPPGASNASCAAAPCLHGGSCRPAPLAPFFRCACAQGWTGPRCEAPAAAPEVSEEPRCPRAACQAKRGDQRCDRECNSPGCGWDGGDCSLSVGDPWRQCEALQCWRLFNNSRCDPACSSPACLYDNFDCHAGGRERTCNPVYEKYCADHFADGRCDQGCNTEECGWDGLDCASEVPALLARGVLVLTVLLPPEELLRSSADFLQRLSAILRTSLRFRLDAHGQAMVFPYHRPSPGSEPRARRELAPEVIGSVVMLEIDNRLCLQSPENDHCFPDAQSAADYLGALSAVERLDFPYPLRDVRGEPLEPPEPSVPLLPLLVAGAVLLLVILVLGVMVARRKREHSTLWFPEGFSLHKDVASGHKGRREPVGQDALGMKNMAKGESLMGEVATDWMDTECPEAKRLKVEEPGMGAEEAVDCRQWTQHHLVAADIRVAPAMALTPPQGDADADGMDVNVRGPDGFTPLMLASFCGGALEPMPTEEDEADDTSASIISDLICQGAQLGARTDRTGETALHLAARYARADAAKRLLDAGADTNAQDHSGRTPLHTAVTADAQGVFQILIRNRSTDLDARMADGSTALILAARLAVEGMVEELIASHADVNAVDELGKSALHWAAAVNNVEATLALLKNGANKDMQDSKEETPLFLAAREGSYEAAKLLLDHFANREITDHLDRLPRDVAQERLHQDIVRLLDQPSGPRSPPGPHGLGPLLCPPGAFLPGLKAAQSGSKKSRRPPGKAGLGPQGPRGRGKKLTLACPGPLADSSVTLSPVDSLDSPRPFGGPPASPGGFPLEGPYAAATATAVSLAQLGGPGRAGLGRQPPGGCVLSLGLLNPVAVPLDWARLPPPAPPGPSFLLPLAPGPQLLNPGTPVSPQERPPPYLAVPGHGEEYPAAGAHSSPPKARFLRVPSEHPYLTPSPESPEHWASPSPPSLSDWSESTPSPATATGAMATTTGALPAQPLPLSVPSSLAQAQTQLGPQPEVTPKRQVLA

With `CC(C)(C)OC(=O)CC[C@@]1(C(=O)NCCN2CCOCC2)N=C(c2ccc(OCCCO)cc2)O[C@@H]1c1ccccc1CN=[N+]=[N-]`, the composite z-score in test [1] was 0.202; in test [2] it was 0.213; in test [3], 0.0154; in test [4], 0.167; in [5] it was 0.422; in test [6] it was 1.54. Moreover, the composite z-score in test [7] was 0.914; in test [9] it was 0.157; in test [10], 0.0106; in test [11], 1.09; in [15], 2.96; in test [17] it was -0.0152. Moreover, the composite z-score in [18] was 0.167; in test [19], 0.461; in test [20] it was -0.0479. Further, the z-score in test [8] is 5.92 (inactive); in test [12], -0.865 (inactive); in test [13] it was 0.258 (inactive); in test [14], -1.3 (inactive); in test [16], -1.07 (inactive).
For `CN(C)CCCNC(=O)[C@@H]1c2ccccc2C(=O)N(Cc2ccccc2C(F)(F)F)[C@H]1c1ccc(CO)cc1`, the composite z-score in [1] was 1; in [2] it was -0.335; in [3] it was -0.0416; in test [4] it was -0.702; in [5] it was -1.03; in test [6], 1.01. Besides, the composite z-score in [7] was -0.23; in test [9], -0.0464; in [10], -0.149; in test [11], 0.986; in test [15] it was 0.767; in test [17] it was 0.0518. In addition, the composite z-score in [18] is -0.396; in test [19], -0.704; in [20], -0.213. In addition, the z-score in [8] is -1.28 (inactive); in [12] it was 0.0389 (inactive); in test [13], -1.28 (inactive); in test [14], -0.461 (inactive); in test [16], 1.53 (inactive).
For the compound `CC(C)C(=C=CC[C@H](O)c1ccccc1OCCO)C[C@H](O)COCc1ccccc1`, the composite z-score in test [1] is -0.322; in [2], -0.0849; in [3], -0.136; in test [4], 0.483; in [5] it was -0.284; in test [6], 0.294. Also, the composite z-score in test [7] is 0.767; in test [9] it was -0.064; in test [10], -0.0994; in test [11], 0.251; in test [15] it was 2.8; in test [17], -0.187. The composite z-score is -0.0604 in [18], -0.287 in test [19] and -0.13 in test [20]. Besides, the z-score in test [8] was -0.843 (inactive); in test [12], -0.024 (inactive); in test [13], -1.26 (inactive); in [14], -0.501 (inactive); in test [16] it was -0.0543 (inactive).
As to `COCCOC(=O)N1C(=O)[C@@]2(c3cc(C#CCCO)ccc31)[C@H](C(N)=O)[C@H]1C(=O)O[C@H](c3ccccc3)[C@H](c3ccccc3)N1[C@@H]2c1ccccc1OCCO`, the composite z-score in test [1] was -0.352; in test [2] it was 0.755; in [3] it was -0.0579; in test [4], 0.658; in test [5] it was 1.11; in test [6], 1.43. The composite z-score in test [7] came to 1.19; in test [9] it was 0.52; in [10], 0.219; in [11], 1.54; in test [15], 2.15; in test [17] it was 0.319. The composite z-score in [18] came to 0.989; in [19], 1.15; in test [20], 0.105. Also, the z-score in test [8] was -0.96 (inactive); in [12] it was 1.85 (inactive); in test [13], 1.17 (inactive); in test [14] it was 3.4 (inactive); in [16], -0.497 (inactive).
`CN(C)c1ccc(C(O)C2C=CC3C(=O)N(Cc4ccccc4)C(=O)C3N2n2cnnc2)cc1` (stereo not given): the composite z-score is 0.0652 in [1]; 0.0666 in test [2]; -0.0303 in test [3]; 0.0521 in test [4]; 0.0282 in test [5]; -0.161 in test [6]. In addition, the composite z-score in test [7] is -0.103; in [9], 0.198; in test [10] it was 0.244; in test [11] it was -0.765; in [15] it was 0.0442; in [17] it was 0.123. For the same compound, the composite z-score in test [18] is 0.359; in test [19], -0.139; in [20], -0.0649. In addition, the z-score in test [8] was -1.18 (inactive); in [12] it was -1.24 (inactive); in test [13] it was 0.396 (inactive); in test [14], -0.528 (inactive); in test [16], 0.372 (inactive).
